High-throughput results: PubChem BioAssay, National Center for Advancing Translational Sciences (NCATS)
NPC1 promoter act: activates the NPC1 promoter. Huh7 NPC1 promoter luciferase reporter, 24 h. Potency, µM (doses to about 9.22 µM), inactives show top-dose activation, actives largely listed as activators. actives 2.4% (n = 320,000); also: % of control where 0% means no effect; nearly all actives have a fitted effect of over 60% in size
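Luminescence from an NPC1 promoter-driven luciferase reporter in stably transfected Huh7 cells was measured after 24 h compound treatment at 37 °C, followed by 10 min ambient incubation with luciferase detection reagent.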
SMN2 splice enh: enhancers of SMN2 splice variant expression; AID 1458; actives 2.8% (n = 210,000); Potency, µM (titrated, usually from 46.1 µM), inactives show top-dose activity change, positive = activation, usual class: activators; HEK293 SMN2-luciferase splicing reporter, luminescence, 30-36 h; also: % of control where 0% means no effect; nearly all actives have a fitted effect of over 55% in size
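HEK293 cells carry an SMN2 minigene-luciferase reporter in which exon 7 inclusion puts luciferase in frame. Cells were seeded at 2000 cells/well, attached for 10-12 hours, then exposed to compounds for 30-36 hours at 37C before ONE-Glo luminescence.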
FLuc counter: counter-screen for miR-21 project: firefly luciferase inhibitors or activators; actives 6.9% (n = 360,000); Potency, µM (top dose mostly 57.5 µM), for inactives: at the top dose activity change, negative = inhibition, usual class: inhibitors; purified FLuc, Km substrates, luminescence inhibition;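 also: plate controls were vehicle for no effect and reference inhibitor for full effect; nearly all actives have a fitted effect of over 55% in size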
Target sequence (P08659 whole entry, looked up): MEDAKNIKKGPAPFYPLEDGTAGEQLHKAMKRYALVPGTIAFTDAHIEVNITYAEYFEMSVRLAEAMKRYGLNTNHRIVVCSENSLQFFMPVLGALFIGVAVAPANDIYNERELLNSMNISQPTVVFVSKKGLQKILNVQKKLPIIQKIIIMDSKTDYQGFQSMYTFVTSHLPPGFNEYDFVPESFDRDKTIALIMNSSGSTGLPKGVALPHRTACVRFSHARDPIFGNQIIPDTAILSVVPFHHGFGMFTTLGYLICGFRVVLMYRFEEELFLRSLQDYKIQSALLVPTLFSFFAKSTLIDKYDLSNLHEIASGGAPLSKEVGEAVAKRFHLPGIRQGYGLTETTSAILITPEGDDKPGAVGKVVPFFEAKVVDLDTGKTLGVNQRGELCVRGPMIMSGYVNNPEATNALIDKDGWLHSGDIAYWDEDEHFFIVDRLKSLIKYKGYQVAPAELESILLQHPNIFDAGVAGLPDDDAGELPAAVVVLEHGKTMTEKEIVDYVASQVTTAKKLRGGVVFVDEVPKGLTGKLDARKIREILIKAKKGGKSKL
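Biochemical qHTS of compounds, final roughly 60 µM downward over six points, against 10 nM purified firefly luciferase using Km concentrations of substrates (10 uM D-luciferin, 10 uM ATP) in Tris acetate pH 7.5 buffer; luminescence output.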
Rab9 promoter act: activators of Rab9 promoter | actives 2.8% (n = 320,000) | Huh7 Rab9 promoter-luciferase reporter, luminescence, 24 h | Potency, µM (doses to about 9.22 µM), for inactives: at the top dose activation, negative = inhibition, usual class: activators; also: % of control where 0% means no effect; nearly all actives have a fitted effect of over 60% in size
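Cell-based reporter: Huh7 stable for Rab9 promoter-driven luciferase, plated in reduced-serum medium with 10% FBS at 1500 cells/well, compound-treated 24 h at 37 °C, luminescence read after 10 min reagent.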
ELG1 genotox: induces genotoxicity in HEK293T cells with luciferase-tagged ELG1; HEK293T ELG1-luciferase reporter, luminescence, 16 h; Potency, µM (titrated, usually from 46 µM), without a hit: at the top dose activity change, positive = activation, hits mostly activators; actives 1.3% (n = 330,000); also: % of control where 0% means no effect; nearly all actives have a fitted effect of over 60% in size
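Quantitative HTS format in 1536-well plates. HEK293T ELG1-luciferase reporter cells receive test compound and are incubated 16 hr at 37 °C, 5% CO2; ONE-Glo added, 30 min room temperature, then luminescence read.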
* hit, by the source's call; ? = inconclusive; nt = not tested or not shown; [ ] = dose if it differs, or a comment. Sampled rows, rich in hits. Any-hit rate of the full collection: about 7.4%. Calls follow the shape of the dose curve; as a rule, active = well fitted curve in the direction sought with a large enough effect; inconclusive = small, poorly fitted or top-dose-only effect, or another doubt; inactive = no such curve, though single readings can be large; an effect the other way counts as inactive or inconclusive. Potency is read from the fitted curve at half-maximal effect.

SMILES	NPC1 promoter act	SMN2 splice enh	FLuc counter	Rab9 promoter act	ELG1 genotox
COc1ccc(C(CNC(=O)c2oc3ccccc3c2C)N2CCCCC2)cc1 (stereo not drawn)	nt	-11.8%	6.2%	nt	nt
COc1ccc(NC(=O)Cn2c(=O)n(Cc3ccccc3)c(=O)c3sc4ccccc4c32)cc1	nt	9.8%	2.6%	nt	nt
CC(=C/c1ccccc1)/C=C1/SC(N2CCOCC2)=NC1=O	?	?	15.1µM*	?	11.0%
CCOc1ccc(Nc2nc(-c3cccnc3)cs2)cc1	2.24µM*	nt	?	2.24µM*	?
Cc1nc2nc(-c3ccc(Cl)cc3Cl)nn2c(C)c1CCC(=O)Nc1ccc(F)cc1	nt	2.0%	?	nt	nt
O=C(NCCOc1ccccc1F)c1cc(F)c(F)cc1Cl	0.708µM*	2µM*	3.01µM*	1.41µM*	?
Cc1ccc(Cc2cnc(NC(=O)c3cccs3)s2)cc1	2.82µM*	14.1µM*	2.69µM*	?	-1.4%
CC1CCc2c(sc(NC(=O)Cn3nc(C(=O)O)c4ccccc4c3=O)c2C#N)C1 (stereo not drawn)	11.7%	nt	12µM*	-4.6%	5.4%
CCOC(=O)c1cccc(COC(=O)c2cccc(-c3nnc(-c4ccccc4)o3)c2)c1	2µM*	3.55µM*	10.7µM*	1.26µM*	?
COc1cc(/C=N\Nc2nncn2N)ccc1OC(C)=O	-4.6%	nt	?	0.4%	7.3%
Cc1ccc(Cl)cc1N	nt	2.8%	nt	nt	nt
Brc1ccc(Nc2nc(-c3cccnc3)cs2)cc1	-0.4%	14.1µM*	?	29.1%	?
COc1ccc(/C=C/c2nc3ccccc3n2Cc2ccc(OC)c(OC)c2)cc1	1.58µM*	nt	0.426µM*	0.794µM*	2.06µM*
Cc1ccc(N2CC(NC(=O)C3CCCCC3)CC2=O)cc1 (stereo not drawn)	nt	nt	-0.8%	nt	nt
Cc1ccc(-n2nc(CO)c(C(=O)NCc3cccnc3)n2)cc1C	nt	-36.1%	?	nt	nt
c1ccc(-c2nnc3sc(-c4csc5c4CCCC5)nn23)cc1	13.9%	?	15.1µM*	16.5%	10.2%
COCCNC(=O)COCc1cc(-c2ccc3c(c2)OCO3)on1	-3.8%	nt	?	-0.6%	4.6%
O=C(Nc1cccnc1)Nc1ccc(F)c(Cl)c1	11.8%	nt	23.9µM*	11.6%	-8.2%
CCOC(=O)c1ccccc1NC(=O)N1CCOc2ccc(Cl)cc21	nt	nt	-9.4%	nt	nt
COc1ccc(/C=C2\Sc3ccc(C(=O)NCC4CCCO4)cc3N(C)C2=O)cc1 (stereo not drawn)	1.6%	nt	?	-4.3%	0.8%
O=C(CCCNC(=O)c1ccc(Cl)cc1)Nc1ccc(Br)cc1	7.4%	nt	4.8%	3.0%	1.3%
CN/N=C(\Cc1nc2ccccc2[nH]1)c1ccc([N+](=O)[O-])cc1	?	?	16.9µM*	?	12.9%
N/C(=N\OC(=O)C1CCCCC1)c1ccc(Cl)cc1	20.4%	nt	10.7µM*	9.1%	?
Cc1cccc(Cn2cnc3c(sc4nc(C)cc(C)c43)c2=O)c1	-2.6%	nt	-4.7%	10.6%	2.1%
COc1ccccc1NC(=O)C1CCN(S(=O)(=O)c2ccc3[nH]c4c(c3c2)CCCCC4)CC1	nt	nt	-4.8%	nt	nt
SMILES	NPC1 promoter act	SMN2 splice enh	FLuc counter	Rab9 promoter act	ELG1 genotox
COc1cc2cc(C)c(SCC(=O)N3CCOCC3)nc2cc1OC	-0.7%	nt	-1.9%	-3.3%	6.0%
COCC(C)n1c(C)cc(C(=O)CSc2ccc(NC(C)=O)cc2)c1C (stereo not drawn)	?	-40.1%	-18.9%	?	7.94µM*
CC1(C)CC(=O)c2c(O)cc(OCC(=O)N3CCN(c4ccccc4)CC3)cc2O1	0.4%	nt	15.1µM*	0.2%	-5.5%
COc1ccc(N2C(=O)c3ccccc3NC23CCC(C)CC3)cc1 (stereo not drawn)	2.51µM*	10µM*	?	2.24µM*	?
O=C(CNC(=O)c1ccccc1Cl)c1ccccc1	2.82µM*	nt	10.7µM*	0.398µM*	9.2µM*
COc1ccc(N(/N=C2\Sc3ccccc3C2=O)C(C)=O)cc1	10.5%	15.8µM*	12µM*	?	?
COc1ccc(CC2S/C(=N/N=C/c3ccc(O)cc3)NC2=O)cc1 (stereo not drawn)	28.2%	21.5%	0.426µM*	?	?
O=C(CN1CCN(C(c2ccccc2)c2ccccc2)CC1)Nc1ccc(N2CCOCC2)cc1	-1.3%	12.6µM*	-1.8%	-4.6%	-1.5%
Nc1nc2ccc(-c3nc4ccccc4o3)cc2s1	1.12µM*	7.94µM*	1.35µM*	0.631µM*	?
CS(=O)(=O)N1N=C(c2ccc(Br)cc2)CC1c1ccc2c(c1)OCO2 (stereo not drawn)	1.12µM*	25.1µM*	4.26µM*	0.631µM*	?
Cc1c(NS(=O)(=O)c2ccccc2)cc(C(C)C)c(O)c1S(=O)(=O)c1ccc(Cl)cc1	nt	-40.1%	?	nt	nt
